High-throughput results as filed in PubChem BioAssay.
PrPC TRFRET: inhibitors of human cell surface prion protein PrPC, primary screen, cell-based, TR-FRET; Major prion protein (Homo sapiens), P04156; TR-FRET read-out; inhibition, % at 13.8 µM; hit rate 0.43% among 370,000; AID 720596, 2013; in the data active = inhibition above about 24%; also: 0% = median of the test wells and 100% = reference compound wells
Sa RN4220 lethal: growth inhibition of S. aureus RN4220, primary screen, OD600 | 16 h | inhibition, % (concentration not given with the values) | hit rate 0.33% among 330,000 | AID 1259311, 2017; in the data active = inhibition above about 85%;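 also: plate controls were untreated cells for no effect and reference antibiotic for full effect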
PrP UTR inh: inhibition of PrP 5' UTR reporter expression; cell-based PrP 5' UTR mRNA reporter, plate reader; hit rate 0.35% among 340,000; inhibition, % (concentration not given with the values); in the data active = inhibition above about 52%; also: 0 = median of the neutral control wells
CCHF vOTU inh: CCHFV vOTU protease inhibitors, primary screen, biochemical, Pep-AMC substrate, fluorescence | hit rate 0.55% among 370,000 | Crimean-Congo hemorrhagic fever virus L polyprotein viral ovarian tumor (vOTU) protease … | AID 651958, 2012 | inhibition, % at 11.5 µM; in the data active = inhibition above about 30%; also: 0% = vehicle wells with enzyme and 100% = no enzyme wells
PfHsp40 yeast: rescue of yeast from PfHsp40 toxicity, primary screen, S. cerevisiae, ATP luminescence; S. cerevisiae expressing PfHsp40, growth rescue; growth rescue, % at 12.5 µM; hit rate 0.68% among 340,000; in the data active = growth rescue above about 28%, passing the limit was not always enough;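 also: yeast W303a lacking pdr1 and pdr3 grown in galactose medium; growth measured after three days at 30 °C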
Sa ugtP lethal: growth inhibition of ugtP-null S. aureus, primary screen, RN4220 ugtP deletion, OD600. AID 1259309, 2017. 16 h. hit rate 0.54% among 330,000. growth inhibition, % (test concentration not listed); in the data active = growth inhibition above about 68%;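 also: plate controls were untreated wells for no effect and antibiotic for full effect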
Starred values were filed as active, the others as inactive. Only some compounds are listed: those with a hit (about 2.1% of all), similar ones and a draw of the others.

What do the screens show for `CCCCCCC[N+](CC)(CC)CCCCc1ccc(Cl)cc1`?
PrPC TRFRET: 18; Sa RN4220 lethal: 95*; PrP UTR inh: -11; CCHF vOTU inh: 15; PfHsp40 yeast: -1; Sa ugtP lethal: 100*

How did COc1cccc(C=NNc2snc(SC)c2C#N)c1O do in these assays?
Sa RN4220 lethal: 96*; Sa ugtP lethal: 96*

Results for CSc1nc(Cl)c(Cc2ccc(OC(C)C)cc2)c(N2CCOCC2)n1 ?
PrPC TRFRET: 1; Sa RN4220 lethal: -5; PrP UTR inh: -26; CCHF vOTU inh: 1; PfHsp40 yeast: 0; Sa ugtP lethal: 97*

What do the screens show for `CN1/C(=C\C(=O)Nc2ccc(Cl)cc2)C(C)(C)c2ccccc21`?
PrPC TRFRET: 2; Sa RN4220 lethal: 94*; PrP UTR inh: -14; CCHF vOTU inh: 1; PfHsp40 yeast: 0; Sa ugtP lethal: 97*

What do the screens show for `O/N=C/c1ccccc1OCc1ccc(Cl)cc1`?
PrPC TRFRET: 3; PrP UTR inh: -28; CCHF vOTU inh: 5; PfHsp40 yeast: 237*

What do the screens show for `CCCOc1ccc(Cc2c(Cl)nc(SC)nc2N(C)C)cc1`?
PrPC TRFRET: 1; Sa RN4220 lethal: -2; PrP UTR inh: -11; CCHF vOTU inh: -2; PfHsp40 yeast: -2; Sa ugtP lethal: 87*

How did CC(C)(C)c1cc(NC(=O)COC(=O)c2ccc(O)cc2O)n(-c2ccccc2)n1 do in these assays?
PrPC TRFRET: 5; Sa RN4220 lethal: 2; PrP UTR inh: -8; CCHF vOTU inh: 10; PfHsp40 yeast: 0; Sa ugtP lethal: -4

What do the screens show for `CCOc1cc(C=NNC(=O)C(=O)Nc2cc(Cl)ccc2C)ccc1O`?
Sa RN4220 lethal: 8; Sa ugtP lethal: -6

What do the screens show for `CC1OC(OC2C(OC3C[C@]4(C)C(CC(O)C5C([C@]6(C)CCC(C(C)(C)O)O6)CC[C@]54C)[C@@]4(C)CCC(O)C(C)(C)C34)OC(CO)C(O)C2O)C(O)C(O)C1O` (stereo partly specified)?
Sa RN4220 lethal: 4; Sa ugtP lethal: 5

Results for O=C(O)c1cccc2c1NC(C(=O)O)C1CC(Sc3ccccc3[N+](=O)[O-])C(Cl)C21 (stereo unspecified) ?
PrPC TRFRET: -14; Sa RN4220 lethal: 35; PrP UTR inh: -30; CCHF vOTU inh: 27; PfHsp40 yeast: 55*; Sa ugtP lethal: 24

Results for CCCCCC[n+]1c(-c2ccccc2)csc1Nc1ccccc1 ?
PrPC TRFRET: 6; Sa RN4220 lethal: 0; PrP UTR inh: -14; CCHF vOTU inh: 18; PfHsp40 yeast: 9; Sa ugtP lethal: 88*

How did COC(=O)[C@@]1(Cc2ccccc2)C=CC(C)N1C(C)=O (stereo partly specified) do in these assays?
Sa RN4220 lethal: 5; Sa ugtP lethal: -1

How did COC(=O)C1=C(c2ccc(OCc3ccccc3)cc2)CC2CCC1N2C(=O)NCc1cccc(OC)c1 (stereo unspecified) do in these assays?
Sa RN4220 lethal: -6; Sa ugtP lethal: -13

What do the screens show for `O=C1CC(N(CCc2ccccc2)C(=S)Nc2ccccc2)C(=O)N1c1ccc(Br)cc1` (stereo unspecified)?
PrPC TRFRET: 7; Sa RN4220 lethal: 98*; PrP UTR inh: -18; CCHF vOTU inh: 10; PfHsp40 yeast: 1; Sa ugtP lethal: 98*

How did O=c1c2ccc(Cl)cc2nc(-c2cccc(C(F)(F)F)c2)n1O do in these assays?
PrPC TRFRET: -3; Sa RN4220 lethal: 96*; PrP UTR inh: 6; CCHF vOTU inh: 11; PfHsp40 yeast: 0; Sa ugtP lethal: 100*

How did CC(=O)N(C1=C(N)C(=O)c2ccccc2C1=O)C(C)C do in these assays?
PrPC TRFRET: -39; Sa RN4220 lethal: 36; PrP UTR inh: -16; CCHF vOTU inh: 19; PfHsp40 yeast: -2; Sa ugtP lethal: 18

Results for COc1cc(C(=O)OC(C)C(=O)NC(=O)NC2CCCCC2)ccc1OC(F)F (stereo unspecified) ?
PrPC TRFRET: -1; Sa RN4220 lethal: 52; PrP UTR inh: -15; CCHF vOTU inh: 12; PfHsp40 yeast: 1; Sa ugtP lethal: 91*

What do the screens show for `COCCn1c(C)cc(C2=NNC(=Nc3ccc(Cl)cc3Cl)SC2)c1C`?
PrPC TRFRET: -2; Sa RN4220 lethal: 11; PrP UTR inh: -20; CCHF vOTU inh: 5; PfHsp40 yeast: 0; Sa ugtP lethal: -10

Results for CC(C)(C)c1cc(NCCCn2ccnc2)n2ncc(-c3ccc(Cl)cc3)c2n1 ?
PrPC TRFRET: 2; Sa RN4220 lethal: 41; PrP UTR inh: -64; CCHF vOTU inh: -12; PfHsp40 yeast: 70*; Sa ugtP lethal: 63

What do the screens show for `O=C(O)c1cc(NN=Cc2ccc3c(c2)OCO3)ccc1Cl`?
Sa RN4220 lethal: -2; Sa ugtP lethal: 9
